Source: PubChem BioAssay (NCI)
About 83,000 compounds went through this panel and 20% of them were active in at least one assay; those are over-represented in the sample as a whole.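 In brief: 96-well plates, 48 h treatment, single concentration, percent growth endpoint.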 Values without a mark were called inactive. Calls of active or inactive are those of the source. The calls were made as follows: active = growth percent below 10; inactive = the rest.

Tests used:
Assay in all cases: NCI-60 one-dose screen, 48 h (100 = growth as untreated, 0 = no growth, -100 = all killed)
Settings in all cases: 10 µM unless noted
SK-MEL-2 melanoma = tested on: SK-MEL-2 melanoma
EKVX NSCLC = tested on: EKVX NSCLC
SN12C renal = tested on: SN12C renal
UO-31 renal = tested on: UO-31 renal
TK-10 renal = tested on: TK-10 renal
ACHN renal = tested on: ACHN renal
CAKI-1 renal = tested on: CAKI-1 renal
A498 renal = tested on: A498 renal
CCRF-CEM leukemia = tested on: CCRF-CEM leukemia
MOLT-4 leukemia = tested on: MOLT-4 leukemia
SR leukemia = tested on: SR leukemia
RPMI-8226 leukemia = tested on: RPMI-8226 leukemia
OVCAR-8 ovarian = tested on: OVCAR-8 ovarian
OVCAR-5 ovarian = tested on: OVCAR-5 ovarian
SK-OV-3 ovarian = tested on: SK-OV-3 ovarian
IGROV1 ovarian = tested on: IGROV1 ovarian
OVCAR-3 ovarian = tested on: OVCAR-3 ovarian
HS 578T breast = tested on: HS 578T breast
NCI/ADR-RES ovarian = tested on: NCI/ADR-RES ovarian
OVCAR-4 ovarian = tested on: OVCAR-4 ovarian

| Structure (SMILES) | growth (SK-MEL-2 melanoma) | growth (EKVX NSCLC) | growth (SN12C renal) | growth (UO-31 renal) | growth (TK-10 renal) | growth (ACHN renal) | growth (CAKI-1 renal) | growth (A498 renal) | growth (CCRF-CEM leukemia) | growth (MOLT-4 leukemia) | growth (SR leukemia) | growth (RPMI-8226 leukemia) | growth (OVCAR-8 ovarian) | growth (OVCAR-5 ovarian) | growth (SK-OV-3 ovarian) | growth (IGROV1 ovarian) | growth (OVCAR-3 ovarian) | growth (HS 578T breast) | growth (NCI/ADR-RES ovarian) | growth (OVCAR-4 ovarian) |
| --- | --- | --- | --- | --- | --- | --- | --- | --- | --- | --- | --- | --- | --- | --- | --- | --- | --- | --- | --- | --- |
| Fc1ccc(/C=C/c2cc(/C=C/c3ccc(F)cc3)n(-c3cc(F)cc(F)c3)n2)cc1 | 90.8% | 92.3% | 102% | 82.8% | 82.5% | 99% | 90.6% | 95.6% | 3.7% (active) | 103% | 87.5% | 73.8% | 112% | 95.2% | 97.4% | 90.3% | 108% | 114% | 101% | – |
| C=CCn1c(SCC(=O)Nc2ccc(C(=O)/C=C/c3ccc(Cl)cc3)cc2)nnc1-c1ccccc1 | 109% | 92.3% | 92.8% | 76.5% | 87.9% | 99.9% | 92.6% | 99.5% | 85.6% | 68.6% | 82.5% | -16% (active) | 102% | 95.3% | 98.2% | 89.1% | 90.2% | 111% | 93.7% | – |
| CN1/C(=C/C=C/c2n(Cc3ccc4ccccc4c3)c(Cl)c(Cl)[n+]2Cc2ccc3ccccc3c2)Oc2ccccc21 | -87.9% (active) | -91.7% (active) | -92.9% (active) | -93.1% (active) | -90.5% (active) | -96.6% (active) | -94.1% (active) | -77.9% (active) | -52.7% (active) | 91.1% | 95.3% | -53.1% (active) | -86.1% (active) | -83.1% (active) | -57.2% (active) | -80.4% (active) | -83.8% (active) | -44.4% (active) | 33.4% | – |
| O=C(Nc1ncc(Cc2cc(C(F)(F)F)ccc2Cl)s1)C(=S)N1CCOCC1 | 104% | 83% | 96.2% | 69.5% | 88.5% | 99.4% | 67.1% | 90.3% | 92.3% | 93% | 92.1% | 81.9% | 95.2% | 94.7% | 92% | – | 105% | 92.6% | 91.3% | – |
| CCN(CC)CCCNC(=O)c1c2c(n3ccccc13)C(=O)c1ncccc1C2=O | -55.3% (active) | -84.5% (active) | -56% (active) | -19.8% (active) | -0.124% (active) | -34.5% (active) | 11.8% | -73% (active) | -36.2% (active) | -40.6% (active) | -22.6% (active) | -23.8% (active) | -56.1% (active) | -8.93% (active) | -41.4% (active) | – | -39.5% (active) | 37.5% | 3.02% (active) | – |
| CC1=C(C(=O)c2ccccc2)C(c2ccc3c(c2)OCO3)NC(=S)N1 (centres undefined) | 60.5% | 73.5% | 51.4% | 55.7% | 66% | 45.5% | 35.6% | -12.5% (active) | 41.2% | 36.6% | 6.28% (active) | 44% | 46.7% | 72.5% | 51.6% | 46.1% | 12.9% | 23.4% | 43.3% | – |
| CCCCCCCCCCCCCCCCCCOc1ccccc1CC(=O)OCC[N+]1(C)CCCCC1 | 80.3% | 63.1% | 24.2% | 73.8% | 66.2% | 94.7% | 65.5% | 83.3% | 6.32% (active) | 6.43% (active) | 10% | -10.2% (active) | 21.9% | 54.8% | 96.6% | – | 61.7% | 62.3% | 92.3% | – |
| CC(=O)Oc1ccccc1C(=O)N(Cc1ccc2c(Cl)cc(Cl)c(O)c2n1)c1ccccc1 | 66.7% | 37.4% | 46.8% | 29.9% | 81.3% | 33.8% | 38.9% | 57.6% | 31.3% | 38.7% | 39.7% | – | 34.9% | 77.2% | 64.5% | 42.8% | 40.9% | 76.5% | 8.97% (active) | 36.2% |
